Compound activity as filed in PubChem.
GLP1R inv ag: qHTS of GLP-1 Receptor Inverse Agonists (Inhibition Mode); Potency, µM (series often up to 38.3 µM), inactives show at the top dose activity change, negative = inhibition, actives largely listed as inhibitors; HEK293 GLP-1R CRE-luciferase, luminescence, 24 h; GLP-1R form is constitutively active; AID 624417, 2012; hit rate 1.6% among 410,000; also: potency is read from the fitted curve at half-maximal effect; % is scaled to controls: 0 for no effect and ±100 for the full control effect; nearly all actives have a fitted effect of over 55% in size
Target sequence (P43220 whole entry, looked up): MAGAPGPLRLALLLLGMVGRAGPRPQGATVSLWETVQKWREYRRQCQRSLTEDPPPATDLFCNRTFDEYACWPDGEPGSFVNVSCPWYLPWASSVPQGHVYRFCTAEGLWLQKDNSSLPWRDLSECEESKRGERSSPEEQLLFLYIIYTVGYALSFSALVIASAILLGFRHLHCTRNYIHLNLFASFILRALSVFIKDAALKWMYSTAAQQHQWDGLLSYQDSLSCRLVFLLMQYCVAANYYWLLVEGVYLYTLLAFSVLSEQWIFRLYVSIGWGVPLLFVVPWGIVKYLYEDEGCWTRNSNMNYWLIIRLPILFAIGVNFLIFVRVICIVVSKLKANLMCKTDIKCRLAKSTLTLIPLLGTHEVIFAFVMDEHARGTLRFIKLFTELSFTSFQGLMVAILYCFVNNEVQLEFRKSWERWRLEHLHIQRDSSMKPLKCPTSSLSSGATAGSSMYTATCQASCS
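Luminescence readout: a drop in cAMP-driven luciferase signal flags inverse agonism at a constitutively active GLP-1R stably expressed in HEK293. Compound exposure lasted 24 hr at 37 deg C, 5% CO2.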
p53 reactivation: qHTS assay for re-activators of p53 using a Luc reporter; H1299 p53-A138V BP100-luciferase reporter, luminescence, 24 h; Potency, µM (series often up to 92.2 µM), for the others: at the top dose activity change, positive = activation, usual class: activators; hit rate 0.063% among 320,000; AID 504706, 2011; also: potency is read from the fitted curve at half-maximal effect; % of control where 0% means no effect; nearly all actives have a fitted effect of over 45% in size
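H1299 (p53-null), stable ts p53-A138V + BP100-Luc; 1000 cells/well, Opti-MEM/10% FBS; cpd 4 pt, 1:5; 24 h, 37 deg C, 5% CO2; detection reagent 10 min RT; luminescence.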
ClpP mod: qHTS Assay for Activators of ClpP | ATP-dependent Clp protease proteolytic subunit (Bacillus subtilis (strain 168)), P80244 | purified B. subtilis ClpP, FRET peptide cleavage, 20 min | Potency, µM (doses to about 57.5 µM), for the others: at the highest dose activity change, negative = active | hit rate 1.9% among 340,000 | AID 651965, 2013; active = well fitted falling curve with a large enough effect; inconclusive = small, poorly fitted or top-dose-only effect; inactive = no such curve, though single readings can be large or run the other way; also: potency is read from the fitted curve at half-maximal effect; the source files actives as falling curves though it sought activators and does not explain the sign; nearly all actives have a fitted effect of over 65% in size
Target sequence (P80244 whole entry, looked up): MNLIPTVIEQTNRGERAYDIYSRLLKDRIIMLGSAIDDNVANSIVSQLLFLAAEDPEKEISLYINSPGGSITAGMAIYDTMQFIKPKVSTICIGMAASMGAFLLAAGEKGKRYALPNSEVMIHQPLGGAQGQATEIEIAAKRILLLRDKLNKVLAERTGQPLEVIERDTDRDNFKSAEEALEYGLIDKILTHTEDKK
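Purified B. subtilis ClpP, 10 microg/mL final in Tris/HCl pH8 with KCl, BSA, glycerol and Tween-20, cleaved an Abz/nitrotyrosine-quenched decapeptide. Fluorescence (ex 320, em 430) was read at 0 and 20 min at room temperature. Delta was normalized to 5.8 microM ADEP and DMSO/no-enzyme controls.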
HEK293 tox: qHTS of GLP-1 Receptor Inverse Agonists: Cytotox Screen. HEK293 cAMP-luciferase reporter cells, luminescence, 24 h. Potency, µM (series often up to 38.3 µM), for inactives: at the highest dose activity change, negative = inhibition, most hits filed as inhibitors. hit rate 0.13% among 410,000;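 also: loss of luciferase light is scored as toxicity; potency is read from the fitted curve at half-maximal effect; % is scaled to controls: 0 for no effect and ±100 for the full control effect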
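Here, cytotoxicity is scored as loss of luminescence. The MLSMR collection was tested on cells seeded in medium containing 10% Nu serum, with a 24 hr compound exposure preceded by 12 hours of culture.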
LDHA block: qHTS assay for inhibitors of human lactate dehydrogenase | L-lactate dehydrogenase A chain (Homo sapiens), P00338 | purified LDHA, NADH/diaphorase-resazurin fluorescence; stronger effect = lower value | activity change, % (values are at about 110 or 230 µM) | hit rate 0.15% among 480,000; in the data active = activity change below about -30%; inconclusive = mostly about -25% to -30%;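 also: plate controls were DMSO wells for no effect and wells without enzyme for full effect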
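Human LDH5 (2 nM) was incubated with 0.06 mM NADH and 0.2 mM pyruvate for 5 min at room temperature in Tris pH 7.4. Remaining NADH was coupled through diaphorase/resazurin, and resorufin fluorescence was read at 0 and 20 min.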
GLP1R ag: qHTS of GLP-1 Receptor Agonists; Glucagon-like peptide 1 receptor (Homo sapiens), P43220; HEK293 GLP-1R CRE-luciferase, luminescence, 4-6 h; cells express a hypersensitive GLP-1R form; Potency, µM (series often up to 45.6 µM), without a hit: at the top dose activation, most hits filed as activators; hit rate 0.007% among 380,000; AID 624172, 2012; also: potency is read from the fitted curve at half-maximal effect; % of control where 0% means no effect
An asterisk follows results filed as active; i = inactive; ? = inconclusive; . = not tested or not shown; [ ] = another dose, or the depositor's remark. In the library only some 2.9% were active in any assay of this set; here they are far more common. Unless noted, calls follow the shape of the dose curve; as a rule, active = well fitted curve in the direction sought with a large enough effect; inconclusive = small, poorly fitted or top-dose-only effect, or another doubt; inactive = no such curve, though single readings can be large; an effect the other way counts as inactive or inconclusive.

SMILES	GLP1R inv ag	p53 reactivation	ClpP mod	HEK293 tox	LDHA block	GLP1R ag
CNC(=O)c1c(O)c2cccc3c2n(c1=O)CCC3	1.8µM*	2%	-11%	?	10	4%
CC(=O)/C=C\c1cn(-c2ncc(C(F)(F)F)cc2Cl)c2ccccc12	?	-2%	1%	-15%	-3	-10%
CCOC(=O)/C(=N/Nc1ccc(OC)cc1)N1CCCc2ccccc21	4.5µM*	1%	-8%	0%	4	-7%
COc1ccc(CNc2ccc3c(c2)ncn3C)cc1OC	15%	-78%	.	-25%	3	1%
CCOc1cc(S(=O)(=O)N(CC)CC)c(OCC)cc1-n1cnnn1	1%	-4%	16µM*	-2%	1	8%
CCN(CC)CCCNCc1ccccc1	.	.	.	.	9	.
Cc1c(CN(C)C)c2c(n1C)C(=O)c1ccc(Br)cc1-2	132%	?	0%	8.9µM*	-1	0%
OCCN1CCN(c2ncnc3nc[nH]c23)CC1	-1%	0%	1%	0%	-1	10%
C#CC(=O)N(c1cc(OC)ccc1OC)C(C(=O)NC1CCCC1)c1cccs1 (centres undefined)	7.9µM*	-11%	-3%	5µM*	-9	-42%
Cc1ccc([C@H]2C(C(=O)O)=C[C@@H](C(C)(C)C)N2S(=O)(=O)c2ccc(C)cc2)cc1	-24%	4%	0%	3%	-6	-5%
CN1C(=S)N(c2cccnc2)C(=O)/C1=C\c1ccc(C(C)(C)C)cc1	11µM*	15%	2%	22%	3	-5%
CC1=CC(=O)C(C(=O)/C=C/c2cccs2)C(=O)O1 (centres undefined)	.	.	.	.	12	.
O=C(/C=C/Nc1ccc2ccccc2c1)C(F)(F)F	.	.	.	.	1	.
CCC(c1nnnn1CCOC)N(Cc1cc2c(C)cc(C)cc2[nH]c1=O)CC1CCCO1 (centres undefined)	0%	-8%	28µM*	10%	4	4%
Cc1cc2ncc(-c3ncc(C(F)(F)F)cc3Cl)cn2n1	5µM*	-4%	-3%	12%	-10	-22%
COC(=O)c1ccc(NC(C)C(=O)OC)c([N+](=O)[O-])c1 (centres undefined)	0%	3%	-2%	-17%	-7	0%
O=[N+]([O-])c1cc2ccccc2c(O)c1O	-25%	.	18%	-14%	22	-7%
CCc1c(C(=O)Nc2ccc3c(c2)Cc2ccccc2-3)cnn1-c1ccc(OC)nn1	.	.	.	.	14	.
COc1ccc(-c2nc3c(s2)CN(C(C(=O)O)c2c[nH]c4cc(CO)ccc24)CC3)cc1OC (centres undefined)	.	.	.	.	4	.
O=C(Cc1coc2cc3c(cc12)CCC3)NCC1(N2CCCCC2)CCCCC1	10µM*	-24%	.	?	-7	9%
N#CC(c1ccccc1)c1ccc(=O)[nH]n1 (centres undefined)	11%	-4%	.	2%	-18	7%
Fc1ccc2cnc(-c3ccccc3)c(-c3ccc(C(F)(F)F)cc3)c2c1	13µM*	19%	-12%	-29%	-9	19%
COCCN1C(=O)N(c2cccc(OC)c2)C(=O)C1CC(=O)Nc1cccc(F)c1 (centres undefined)	12%	7%	0%	8%	1	1%
COc1ccc2nc(SCc3cccc(C)c3)nc(C)c2c1	?	?	25µM*	7%	-3	18%
COc1cccc(-n2c(C)c(C)c3c2ncn2nc(-c4ccco4)nc32)c1	.	.	.	.	-5	.
SMILES	GLP1R inv ag	p53 reactivation	ClpP mod	HEK293 tox	LDHA block	GLP1R ag
C/C(=N\NC(=O)c1ccc(Br)cc1)C1C(=O)c2ccccc2C1=O	?	?	0%	10µM*	-4	-8%
CC(C)(C)NC(=O)C(c1ccccc1)n1c(=O)c(-c2cc3ccccc3[nH]2)nc2ccccc21 (centres undefined)	?	.	?	i	-5	.
Cc1ccc(SC[C@H](Cc2ccccc2)N2CC[C@@H](C)CCC2=O)cc1	10µM*	.	1%	-6%	2	-1%
N=c1c2c(-c3ccccc3)c(-c3ccccc3)n(Cc3ccco3)c2ncn1CCO	?	-11%	1%	7.9µM*	-4	-11%
Cc1c(NC(=O)c2c(NC(=O)CNC3CC3)sc3c2CCCC3)c(=O)n(-c2ccccc2)n1C	-30%	-15%	-19%	-2%[1.53 µM]	-89*	4%
CCCCOc1ccc(C(=O)NCC(=O)N2CC(C)CC(C)C2)cc1 (centres undefined)	11µM*	-12%	1%	-1%	-2	-1%
Cn1c(NCCCO)nc2c(c1=O)C1(CCCCC1)Cc1ccccc1-2	?	-13%	28µM*	0%	-5	17%
N#Cc1ccc(-c2ccc(OCC(=O)Nc3cccnc3)cc2)cc1	9%	2%	16µM*	23%	-10	-1%
CC(C(=O)O)N1C(=O)/C(=C/c2cccn2C)SC1=S (centres undefined)	0%	-5%	0%	-24%	-11	-10%
CCOC(=O)c1c(C)[nH]c(C)c1C(=O)COC(=O)/C=C/c1ccc(OC)cc1	?	-3%	16µM*	-17%	-5	1%
CCN(CC(=O)Nc1ccc(NC(C)=O)cc1)CC(=O)Nc1cccc(Cl)c1	-11%	-8%	.	-23%	-8	22%
O=[N+]([O-])c1ccc(-[n+]2ccc3ccccc3c2)c([N+](=O)[O-])c1	?	-28%	0%	13µM*	17	-10%
CC(C)(C)NC(=O)CSc1nc2ccccc2n1-c1ccccc1	10µM*	3%	-3%	4%	1	7%
CN(C(=O)c1cccs1)c1ccccc1C(=O)O	-4%	-4%	20µM*	5%	-8	2%
O=C(NCCOc1ccccc1)c1cc(C(=O)NCCOc2ccccc2)cc([N+](=O)[O-])c1	?	1%	-3%	-6%	-45*	-23%
FC(F)(F)c1cccc(-c2ccc(-c3csnn3)o2)c1	8%	3%	2%	-8%	-5	4%
CC1=C(C(=O)NCc2ccc(C)cc2)C2(CCCCC2)OC1=O	-2%	.	-1%	-4%	1	.
CN1OC[C@@H]2CN(Cc3cc(Cl)cc(Cl)c3)[C@H](c3cccc(-c4ccc(C#N)cc4)c3)C[C@@H]21	-6%	.	-13%	0%	-31*	3%
